Data on six molecules can be found in ChEMBL document CHEMBL3988442, “University of Dundee, Small-Polar-MMV Screening Library” (2021).

The target in the assay is Shiga toxin 2 (Escherichia coli O157:H7) (UniProt P09385+P09386). The assay can be described thus: E. coli 0.157:H7 Shiga Toxin SOP - stx2 screening assay. Type of assay: functional. On the set-up: scale not given: direction of the effect not stated beside the values. Particulars: 30 µM.
Turning to `N#Cc1ccc(CN2CCN(C(=O)c3cc(C4CC4)[nH]n3)CC2)cc1`, the Percent Effect was -17.1%. For `O=C(NC1CCS(=O)(=O)C1)N1CCN(c2cnccn2)CC1` (stereo unspecified) the value was -8.56%. For `CC(C)Cc1cc(NC(=O)c2ccc(=O)[nH]n2)n(C)n1`, the Percent Effect is -34.7%.

For the molecule `CCN1CCN(C2CCN(Cc3cc(C)on3)CC2)C1=O`, the Percent Effect is -26.8%. With `O=C(CN1CCC(C(=O)c2cc(F)ccc2F)CC1)NC1CCCC1`, the Percent Effect was -63.4%. With `Cc1nn(C)c(Cl)c1C1CCCN1C(=O)c1ccc2nncn2c1` (stereo unspecified) the figure was 2.44%.
